Screens from PubChem.
FECH block: inhibitors of human ferrochelatase, primary screen, biochemical, purified FECH, Ni-mesoporphyrin absorbance | Ni-mesoporphyrin absorbance 550 nm | 3.3% of 20,000 active | AID 1671448, 2021 | Ferrochelatase, mitochondrial (Homo sapiens), P22830 | calls only at 10 µM (by protocol);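 active = enzyme reaction rate more than 3 SD below the solvent-only control wells on the same plate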;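 also: lower slope than DMSO wells means FECH inhibition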
Target sequence (P22830 whole entry, looked up): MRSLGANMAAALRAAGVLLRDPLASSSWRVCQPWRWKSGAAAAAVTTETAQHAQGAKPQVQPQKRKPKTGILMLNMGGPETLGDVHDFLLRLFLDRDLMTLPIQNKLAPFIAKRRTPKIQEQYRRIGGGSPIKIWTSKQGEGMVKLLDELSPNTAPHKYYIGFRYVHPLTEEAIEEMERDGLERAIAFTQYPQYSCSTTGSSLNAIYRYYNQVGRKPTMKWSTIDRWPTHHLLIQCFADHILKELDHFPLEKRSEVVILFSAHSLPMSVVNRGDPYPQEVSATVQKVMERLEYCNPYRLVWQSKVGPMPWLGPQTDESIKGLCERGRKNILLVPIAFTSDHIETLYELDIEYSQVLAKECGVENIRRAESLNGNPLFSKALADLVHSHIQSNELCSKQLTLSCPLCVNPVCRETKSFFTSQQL
The depositor's hits bear a star; i = inactive; + = active, no number. Many of the other results were omitted from the sample, so hits are more common in it than they were.

SMILES	FECH block
Cc1cccc(NC(=O)CCNC(=O)c2ccc3c(c2)nnn3C)c1	i
COc1ccc(-c2ncc3c(=O)n(CC(=O)c4c(C)n(C)c5ccccc45)c(=O)n(C)c3n2)cc1	i
CCOC(=O)c1cc2ccsc2n1CC(=O)Nc1c(C)cc(C)cc1C	+
CCOC(=O)c1ccc(Cn2ccnc2-c2ccccc2OC)o1	i
COc1ccc(OC)c2c(C)cc(N3Cc4cnn(CCO)c4C3)nc12	i
COc1ccc(N2C(=O)CCS2(=O)=O)cc1S(=O)(=O)Nc1ccc(F)c(Cl)c1	i
COCCn1c(CNS(=O)(=O)c2ccc(C(C)C)cc2)nc2cccnc21	i
O=c1cc(CNc2ccccc2)nc2nc(NCc3ccc(Cl)cc3)[nH]n12	i
Cc1ccc(NCc2cc(=O)n3[nH]c(NCc4ccccc4Cl)nc3n2)cc1	+
Cc1cc(Nc2ccc(C)c(C)c2)n2nc(-c3cccnc3)nc2n1	i
CC1CCCCN1S(=O)(=O)c1cc2c(cc1Cl)NC(=O)CO2 (stereo not given)	i
Cc1ccc(OCc2cc(=O)n3oc(C)cc3n2)c(NC(=O)c2cccs2)c1	i
CCCn1ccnc1CN1CCCC(O)(CN(C)C)CC1 (stereo not given)	i
O=C(NCCc1cnc[nH]1)c1ccc(CN2C(=O)CCn3nccc32)cc1	i
CSc1nc(NCCc2ccc(S(N)(=O)=O)cc2)c(C#N)c(-c2ccccc2)n1	i
CC(C)CCNC(=O)C1CCN(c2ccc(-c3ccccc3)nn2)CC1	i
C=CCn1c(=O)oc2ccc(C(=O)N3CCN(c4ccccc4)CC3)cc21	i
CC(C)c1cc(=O)n2[nH]c(CNc3ccccc3)nc2n1	+
CC(C)(C)c1ccc(C(=O)N2CCC(c3cc(CC(=O)O)[nH]n3)CC2)cc1	i
CCCc1cc(NCc2ccccc2F)n2nc(-c3cccnc3)nc2n1	i
COCC(=O)Nc1ccc(Nc2nc(C)cc(N3CCCC3)n2)cc1	i
CCSc1ncc(CN2CCN(c3nc(C)ncc3C)CC2)cn1	i
COc1ccccc1C(=O)N(Cc1nc2nc(C)cc(C)n2n1)c1ccc(C)cc1	i
OCCN1CCN(c2nc(Nc3ccccc3)c3cnn(-c4ccccc4)c3n2)CC1	i
COc1ccc(NCc2cc(=O)n3[nH]c(-c4ccc(C(C)(C)C)cc4)nc3n2)c(OC)c1	i
SMILES	FECH block
CCc1ccc(C2=C(C)C(=O)N(CC(=O)Nc3cc(C)ccc3OC)S2(=O)=O)cc1	i
COc1ccc(N2C(=O)CCS2(=O)=O)cc1S(=O)(=O)N(C)C1CCS(=O)(=O)C1 (stereo not given)	i
Cc1ccc(S(=O)(=O)N2CCC(CC(=O)N3CCN(c4ccccc4)CC3)CC2)cc1	i
CCC(=O)Nc1ccccc1-c1nnc(SC(C)C(=O)Nc2c(C)cc(C)cc2C)[nH]c1=O (stereo not given)	i
CCc1c(C)nc2ncnn2c1Sc1ccc(NC(=O)Nc2ccc(C)c(F)c2)cc1	+
COc1cccc(NCc2cc(=O)n3[nH]c(-c4ccccc4C)nc3n2)c1	+
CN(CC1COCCO1)C(=O)c1nccc2ccccc12 (stereo not given)	+
Cc1ccc(NCc2cc(=O)n3[nH]c(NCc4ccccc4)nc3n2)cc1C	i
CCn1c(=O)n(CCOc2ccccc2)c(=O)c2cnc(-c3ccc(OC)cc3)nc21	i
CS(=O)(=O)NC1CCN(CC(O)CO)CC1 (stereo not given)	i
COc1ccc(S(=O)(=O)N2CCN(Cc3nc4cccnc4n3-c3ccccc3)CC2)cc1OC	+
Cc1ccc(N2C(=O)N(CC(=O)NC3CCCCC3)c3ccccc3S2(=O)=O)cc1F	i
Cc1ccc(NC(=O)CN2CCN(Cc3ccc(F)cc3Cl)S2(=O)=O)cc1	+
O=C(CCn1ccccc1=O)Nc1cnc2n1CCCC2	i
CCC(COC)Nc1nc(-c2cccnc2)nc2c1CCN(C(C)=O)C2 (stereo not given)	i
COC(=O)c1cc(OC)cc(C(=O)Nc2cnc3n2CCCC3)c1	i
Cc1ccc(CN2CCCN(CC(=O)Nc3ccc(F)cc3)S2(=O)=O)cc1	i
NS(=O)(=O)c1ccc(NC(=O)c2ccc(=O)n(Cc3ccc(Cl)cc3)c2)cc1	i
Cc1ccccc1NCc1nc2nc3c(c(=O)n2[nH]1)CCC3	+
CCCc1nc2nc[nH]n2c(=O)c1NC(=O)Nc1ccc(C)c(F)c1	i
CCC(=O)Nc1cccc(C(=O)NCc2sc(C)nc2CC)c1	+
Cc1ccc(-c2nc3cccnc3n2CCNS(=O)(=O)c2ccc(CC(C)C)cc2)cc1	i
Cc1ccc(-c2nc3cccnc3n2CCNS(=O)(=O)c2ccc(C(C)C)cc2)cc1	i
CC(C)CCNC(=O)CSc1nc(-c2ccc3c(c2)OCO3)nc2cc(=O)[nH]n12	i
CCOC(=O)c1cc2ccsc2n1CC(=O)Nc1cc(OC)cc(OC)c1	i
SMILES	FECH block
COc1cc(OC)c(NC(=O)CN2CCN(Cc3ccccc3F)S2(=O)=O)cc1Cl	i
Cc1ccc(Cl)cc1NCc1cc(=O)n2[nH]c(-c3ccc(C(C)(C)C)cc3)nc2n1	+
COc1ccc(OCC(=O)Nc2cc(C)nn2-c2ncnc3c2cnn3-c2ccc(Cl)cc2)cc1	i
O=C(N1CCc2nc[nH]c2C1)C1(Oc2ccc(Cl)cc2)CCNCC1	i
COc1cccc(N2CCN(C(=O)c3nc4ccccc4n(C)c3=O)CC2)c1	+
O=C(O)c1cccc(CC2CCN(C(=O)c3cnn4c3CCCC4)C2)c1 (stereo not given)	i
Cc1cc(NC(=O)c2cccc(CN(C)C(C)c3ccco3)c2)n(C)n1 (stereo not given)	i
COc1ccc(N2C(=O)CCS2(=O)=O)cc1S(=O)(=O)N1CCN(c2ccccc2F)CC1	i
COc1ccc(NC(=O)CN2CCN(Cc3ccccc3C)S2(=O)=O)cc1Cl	i
Cc1ccc(-n2c(CN3CCN(S(=O)(=O)c4ccc(Cl)s4)CC3)nc3cccnc32)cc1	i
CCCc1cc(Sc2ccc(NC(=O)c3ccc(C)cc3)cc2)n2ncnc2n1	i
COCC(NC(=O)c1cc2n(n1)CCCN(C)C2)c1ccccn1 (stereo not given)	i
CCc1oc2ccccc2c1CN1C[C@@H](N)C[C@H]1C(=O)N(CC)CC	i
Cc1ccc(NCc2cc(=O)n3[nH]c(-c4ccc(C(C)(C)C)cc4)nc3n2)cc1Cl	i
O=C(CN1c2ccc(F)cc2-c2ccccc2S1(=O)=O)NCCCn1ccnc1	i
CCc1c(C)nc2ncnn2c1Sc1ccccc1NC(=O)c1cc(OC)cc(OC)c1	i
COc1ccc(Cl)cc1S(=O)(=O)NCCn1c(-c2ccc(C)cc2)nc2cccnc21	+
Cc1ccc(Cl)cc1NC(=O)N1CCC(n2cnc3cccnc32)CC1	i
O=c1cc(CNc2ccc(Cl)cc2)nc2nc(NCc3ccc(F)cc3)[nH]n12	i
C(=C\c1nc(-c2ccccn2)n[nH]1)/c1ccccc1	i
CC(C)(O)C#Cc1cccc(C(=O)N2CCc3nc[nH]c3C2)c1	i
CCOC(=O)Cc1ccc(NC(=O)Nc2ccc(Sc3cc(CC)nc4nc(C)nn34)cc2)cc1	+
